# Most compounds without a hit are left out; they make up all but 12% or so of the library.
# Sfp PPTase inh = blocks B. subtilis Sfp PPTase activity | Q9F4F7 | Biochemical Sfp PPTase activity, qHTS | Potency, µM, without a hit: largest response in the series, negative = inhibition, usual class: inhibitors | hit rate 3.5% among 310,000;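 further: the enzyme is Sfp with the accession as filed and its product quenches rhodamine fluorescence; 0% = enzyme reaction without inhibitor and -100% = no enzyme wells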
#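 Sfp 15 nM + cpd, 15 min RT; start w/ rhodamine-CoA 5 uM, BHQ-2-YbbR 12.5 uM (final); 50 mM Hepes pH 7.6, 10 mM MgCl2, 0.01% NP-40, 0.01% BSA; read 525/598 nm at 0 and 30 min.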
# HP1b binding inh = HP1-beta chromodomain-methylated histone interaction inhibition. Potency, µM (top dose mostly 114 µM), inactives show top-dose activity change, negative = inhibition, hits mostly inhibitors. hit rate 0.56% among 390,000. P83916. AlphaScreen HP1-beta / biotin-H3K9me3 peptide binding. AID 540317; further: nearly all actives have a fitted effect of over 70% in size
#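 AlphaScreen: HP1-beta (50 nM) preformed 30 min with biotin-H3(1-18)K9me3 peptide (50 nM) in PBS pH 7.4, 0.01% Tween-20. Compound added for 30 min at RT, then streptavidin donor/nickel chelate acceptor beads (10 ug/mL) for 30 min.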
# G9a inh = G9a (human) methyltransferase inhibition. G9a H3K9 monomethylation, AlphaScreen, 2 h. Potency, µM (highest dose often 102 µM), inactives show top-dose activity, negative = inhibition, actives largely listed as inhibitors. hit rate 8.8% among 350,000. AID 504332; further: on the % scale 0 is the no-effect control and ±100 the full control effect; nearly all actives have a fitted effect of over 75% in size
#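 Methyltransferase reactions run at room temperature for 2 h (20 nM enzyme, 500 nM biotin-H3K9 peptide, 20 uM SAM) after a 15 min compound preincubation; product detected by AlphaScreen beads and anti-H3K9me1 antibody.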
# JMJD2A Tudor = inhibitors of human JMJD2A Tudor domain; AID 504339; hit rate 4.4% among 390,000; AlphaScreen JMJD2A-Tudor / H3K4me3 peptide binding; Potency, µM (titrated, usually from 114 µM), without a hit: at the highest dose activity change, negative = inhibition, most hits filed as inhibitors; further: on the % scale 0 is the no-effect control and ±100 the full control effect; nearly all actives have a fitted effect of over 50% in size
# L3MBTL1 block = inhibitors of human L3MBTL1; Q9Y468; Potency, µM (titrated, usually from 57.1 µM), without a hit: top-dose activity, negative = inhibition, hits mostly inhibitors; hit rate 0.66% among 230,000; AID 485360; AlphaScreen L3MBTL1–H3K9me1 peptide binding; further: on the % scale 0 is the no-effect control and ±100 the full control effect; nearly all actives have a fitted effect of over 60% in size
# Target sequence (Q9Y468 whole entry, looked up): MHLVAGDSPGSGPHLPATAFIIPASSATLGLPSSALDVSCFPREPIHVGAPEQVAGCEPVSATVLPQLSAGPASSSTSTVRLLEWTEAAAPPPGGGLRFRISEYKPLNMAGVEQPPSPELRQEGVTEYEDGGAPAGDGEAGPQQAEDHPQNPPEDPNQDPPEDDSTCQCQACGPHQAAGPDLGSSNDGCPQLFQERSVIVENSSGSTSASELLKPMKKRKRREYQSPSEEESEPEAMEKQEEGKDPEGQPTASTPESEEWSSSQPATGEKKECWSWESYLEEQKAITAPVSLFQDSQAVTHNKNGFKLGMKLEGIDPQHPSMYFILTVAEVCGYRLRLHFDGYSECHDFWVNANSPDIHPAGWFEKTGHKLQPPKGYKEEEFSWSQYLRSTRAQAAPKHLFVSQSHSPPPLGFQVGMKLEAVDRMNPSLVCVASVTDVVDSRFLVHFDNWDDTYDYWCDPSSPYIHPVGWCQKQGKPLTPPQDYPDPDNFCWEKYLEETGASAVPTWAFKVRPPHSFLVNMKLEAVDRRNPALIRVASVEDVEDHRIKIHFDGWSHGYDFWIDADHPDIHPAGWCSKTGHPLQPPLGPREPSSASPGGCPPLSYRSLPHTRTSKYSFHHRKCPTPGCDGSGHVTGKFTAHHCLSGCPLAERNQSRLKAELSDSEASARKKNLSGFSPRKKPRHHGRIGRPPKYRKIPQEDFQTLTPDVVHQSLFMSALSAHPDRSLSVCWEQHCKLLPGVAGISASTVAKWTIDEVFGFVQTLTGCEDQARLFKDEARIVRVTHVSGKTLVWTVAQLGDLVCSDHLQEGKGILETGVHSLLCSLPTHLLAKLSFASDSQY
#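 Read-out is AlphaScreen signal from streptavidin donor and nickel chelate acceptor beads (10 ug/mL final each) bridging L3MBTL1 (50 nM) and biotinylated K9-monomethylated H3(1-15) peptide (75 nM), after 30 min compound exposure at room temperature.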
# BAZ2B inh = BAZ2B (human) inhibition. Q9UIF8. AID 504333. hit rate 4.4% among 360,000. Potency, µM (titrated, usually from 114 µM), for inactives: top-dose activity change, negative = inhibition, actives largely listed as inhibitors. AlphaScreen BAZ2B-H3K14Ac peptide displacement; further: on the % scale 0 is the no-effect control and ±100 the full control effect; nearly all actives have a fitted effect of over 60% in size
#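 AlphaScreen luminescence quantifies BAZ2B engagement of H3K14Ac peptide; the protein and biotinylated peptide are both at 50 nM final, buffer PBS pH 7.4 with 0.01% Tween-20, all steps at room temperature.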
# Numbers without * were called inactive; ? = inconclusive; . = no result given; ! = repeats disagree; [ ] = another dose, or the depositor's remark. The call rests on the fitted dose curve; in most records, active means well fitted curve in the direction sought with a large enough effect; inconclusive means small, poorly fitted or top-dose-only effect, or another doubt; inactive means no such curve, though single readings can be large; an effect the other way counts as inactive or inconclusive. Potency means the concentration at half of the fitted maximal effect.
SMILES,Sfp PPTase inh,HP1b binding inh,G9a inh,JMJD2A Tudor,L3MBTL1 block,BAZ2B inh
COc1ccc(C(=O)CSc2ccc(-c3ccco3)nn2)cc1,15.8µM*,21.6%,22.4µM*,-31.9%,-23.0%,50.1µM*
Cc1nn(C)c(C)c1S(=O)(=O)NCCc1ccc(Cl)cc1,24.1%,47.4%,22.8%,3.4%,.,3.3%
CCN1CCN(c2ccc(S(=O)(=O)N3CCCCC3)cc2NC(=O)/C=C/c2ccc(F)cc2)CC1,.,-2.1%,1.26µM*,-20.7%,-9.0%,-29.2%
Cc1ccc(CC(=O)N(C)CC(=O)Nc2ccc(N3CCOCC3)cc2)cc1C,.,23.4%,14.1µM*,-15.2%,-4.6%,-28.9%
COc1cc(Cl)ccc1OCc1cc(C(=O)NC2CCc3ccccc32)no1 (stereo unspecified),9.2%,15.1%,?,1.5%,.,-18.7%
CC(C)Cn1c(SC(C)C(=O)Nc2ccc(N3CCOCC3)cc2)nc2ccccc21 (stereo unspecified),6.6%,?,?,?,-18.5%,35.5µM*
COc1ccc2nc(NC(=O)C3COc4ccccc4O3)sc2c1 (stereo unspecified),?,51.1%,-31.9%,-14.9%,1.8%,15.4%
COc1cccc(CNCc2ccc(C(=O)O)cc2)c1OC,12.1%,12.0%,-34.8%,3.5%,3.5%[11.4 µM],-32.4%
CCC(=O)Nc1ccc(C(=O)CN2CCC(C)CC2)cc1,-14.8%,.,10µM*,.,.,-7.2%
CCCC(C)c1nnc(NC(=O)CN2C(=O)c3ccccc3C2=O)s1 (stereo unspecified),44.7µM*,4.1%,7.94µM*,-3.0%,4.6%,?
Cc1cccc(CNC(=O)c2cc(S(=O)(=O)N3CCOCC3)cn2C)c1,12.0%,43.7%,7.0%,-16.0%,.,-7.5%
CC(C)C(=O)Nc1sc2c(c1-c1nc3ccccc3[nH]1)CCCC2,-4.0%,41.4%,14.1µM*,-22.9%,-4.9%,4.1%
CC1CCC(C(C)C)C(OC(=O)Cn2c(-c3ccccc3)[n+](C)c3ccccc32)C1 (stereo unspecified),-8.5%,6.7%,10.4%,-27.4%,5.3%,-2.3%
c1ccc(-c2ccc(-c3cnc4n3CCCCC4)cc2)cc1,-2.5%,-43.3%,17.8µM*,56.2µM*,.,50.1µM*
COc1ccccc1N1CCN(C(=O)c2cccc(S(=O)(=O)N3CCCCCC3)c2)CC1,.,22.9%,-10.1%[12.7 µM],-7.4%,-6.6%,-4.9%
C[C@](Cc1ccc(O)c(O)c1)(NN)C(=O)O,.,.,2.24µM*,.,.,.
Cc1ccc(C(O)C(=O)c2ccco2)cc1 (stereo unspecified),.,100.8%,-2.2%[2.33 µM],-2.9%,8.6%,-0.7%
CN1CCc2c1nc1ccccc1c2N=C1CCCN1Cc1ccccc1,-8.1%,2.8%,-2.8%[59 µM],44.7µM*,-0.5%,-7.8%
Cc1cc(Cl)cc(C)c1OCCCCn1ccnc1,13.1%,26.6%,31.6µM*,?,-2.4%,-38.6%
COc1ccc(CNC(=O)c2ccc(NC(=O)C3=CSCCO3)cc2)cc1,16.1%,20.1%[57 µM],-2.5%,2.0%,.,3.0%
Cn1c(=O)c2[nH]c(Br)nc2n(C)c1=O,4.8%,.,-41.0%[12.7 µM],.,.,.
Cc1cc(C)cc(NC(=O)CCc2c(C)nn(-c3ccc(N4CCOCC4)nn3)c2C)c1,19.5%,53.3%,5.9%[59 µM],-22.9%,.,-15.5%
O=C(Nc1cccc(F)c1)Nc1ccc2c(c1)OCO2,0.9%,7.6%,13.7%,-25.5%,.,-21.4%
CNC1C(O)C(OC2C(N)CC(N)C(OC3OC(CN)=CCC3N)C2O)OCC1(C)O (stereo unspecified),14.2%,.,2.0%[12.7 µM],.,.,.
N#Cc1nc(COc2ccccc2)oc1N1CCC(Cc2ccccc2)CC1,-24.5%,?,12.6µM*,-31.8%,-23.4%,?
SMILES,Sfp PPTase inh,HP1b binding inh,G9a inh,JMJD2A Tudor,L3MBTL1 block,BAZ2B inh
CCN1CCOC(=O)C1CC(=O)Nc1ccccc1C(F)(F)F (stereo unspecified),.,-16.8%,2.24µM*,-34.3%,.,-39.2%
Cc1ccccc1N=Cc1cccc(O)c1O,?,?,7.94µM*,39.8µM*,2.51µM*,39.8µM*
Cn1c(SCC(=O)N/N=C/c2ccccn2)nnc1-c1ccccc1,44.7µM*,26.0%,-28.3%,-19.3%,19.6%,-21.5%
CCOc1c(Br)cc(CNc2ccc3c(c2)OCCO3)cc1OC,-6.0%,-80.6%,3.16µM*,50.1µM*,.,35.5µM*
COc1ccc(O)c(/C=N/NS(=O)(=O)c2ccc(C)cc2)c1,6.8%,4.4%,-12.0%,-10.3%,13.2%,-15.4%
COc1ccc(OCc2nnc(SC(C)C(=O)Nc3ccc(N4CCOCC4)cc3)n2C)cc1 (stereo unspecified),.,6.9%,.,-15.1%,.,.
Cc1ccc(Cl)cc1NC(=O)CCN1C(=O)C2C3CCC(C3)C2C1=O (stereo unspecified),13.6%,19.9%,0.0%,-13.8%,-0.6%,-2.7%
COC(=O)[C@H](COC(C)(C)C)NC(=O)O[C@@H]1C(=O)c2ccc(OC)cc2O[C@H]1c1ccc2c(c1)OCO2,-6.0%,.,.,.,.,.
COc1ccc(N2CCN(c3nc4c(c(=O)n(C)c(=O)n4C)n3Cc3ccccc3)CC2)cc1,-12.9%,?,-49.4%[12.7 µM],56.2µM*,.,44.7µM*
S=C(NCc1ccco1)Nc1ccc(Cl)cn1,-7.2%,10.0%,8.91µM*,-32.6%,.,?
CC(C)(C)c1ccccc1OCCCCCNCCO,-29.3%,?,?,3.16µM*,1.8%,?
O=C(NC(C(=O)c1ccccc1)n1c(=O)cc[nH]c1=S)c1ccccc1 (stereo unspecified),?,37.0%,14.1µM*,?,2.7%,0.8%
O=S(=O)(Nc1ccc(Cl)cc1)c1ccc(N2CCOCC2)c(NC(=S)NC2CC2)c1,-85.7%,-22.0%,7.94µM*,-23.8%,-14.1%,?
O=C1CCCCC1Nc1ccc2ccccc2c1 (stereo unspecified),.,11.2%[57 µM],.,-29.7%,.,.
CCCCOc1ccccc1C1NC(=O)NC(C)=C1C(=O)OCCOCC (stereo unspecified),11.3%,27.2%,0.7%,-13.4%,0.9%,7.0%
COCCNC(=O)C(=O)NNC(=O)COc1ccc(OC)cc1,-8.3%,55.3%,25.1µM*,-7.2%,6.5%,-38.0%
CCNc1nc(NCC)nc(N/N=C/c2cc(OC)c(OC)c(OC)c2)n1,10.2%,41.5%,10.5%,-4.0%,-10.3%,-16.6%
